SENP6 inh: SENP6 protease inhibitors, primary screen, biochemical, luminescence, uHTS; Sentrin-specific protease 6 (Homo sapiens), Q9GZR1; inhibition, % at 10 µM; Recombinant SENP6 catalytic domain, aminoluciferin luminescence; 330,000 tested, 1.8% active;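 active means inhibition above about 50% at the single tested dose, limit read from the data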;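 further: plate controls were DMSO wells with enzyme for no effect and DMSO wells lacking enzyme for full effect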
Target sequence (Q9GZR1 628-1112 limits assumed): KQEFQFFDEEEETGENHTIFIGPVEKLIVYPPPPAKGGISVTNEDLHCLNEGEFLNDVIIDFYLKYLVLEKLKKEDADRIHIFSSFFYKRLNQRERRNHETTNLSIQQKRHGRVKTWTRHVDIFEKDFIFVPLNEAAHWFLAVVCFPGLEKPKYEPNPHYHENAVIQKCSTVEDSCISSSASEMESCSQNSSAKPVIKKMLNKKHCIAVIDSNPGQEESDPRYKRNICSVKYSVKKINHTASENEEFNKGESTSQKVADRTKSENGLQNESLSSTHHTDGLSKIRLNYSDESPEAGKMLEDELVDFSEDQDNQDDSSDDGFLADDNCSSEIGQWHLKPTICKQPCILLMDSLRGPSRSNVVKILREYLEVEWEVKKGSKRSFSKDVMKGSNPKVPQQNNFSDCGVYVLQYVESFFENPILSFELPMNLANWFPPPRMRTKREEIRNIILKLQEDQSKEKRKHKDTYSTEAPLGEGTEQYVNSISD
SENP7 inh: SENP7 protease inhibitors, primary screen, biochemical, luminescence, uHTS. Sentrin-specific protease 7 (Homo sapiens), Q9BQF6. recombinant SENP7, Z-RLRGG-aminoluciferin luminescence, 40 min. inhibition, % at 5 µM. 330,000 tested, 1.5% active. AID 434973, 2010;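 active means inhibition above about 50% at the single test dose, limit read from the data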;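 further: plate controls were DMSO with enzyme for no effect and no enzyme buffer wells for full effect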
HSP90 refold inh: HSP90 inhibitors, primary screen, cell lysate, luminescence | Rabbit reticulocyte lysate, luciferase refolding luminescence, 3 h | inhibition, % at 5.6 µM | 290,000 tested, 0.91% active | AID 1789, 2009;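 active means inhibition above the screen-wide mean plus 3 SD, computed separately per campaign, cut at about 16% in these data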;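 further: 0% = DMSO wells and 100% = 60 µM geldanamycin wells; inhibitors lower the luminescence because luciferase stays unfolded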
SENP8 block-1: human SENP8 protease inhibitors, primary screen, biochemical, fluorescence, Nedd8 protein substrate, uHTS; 360,000 tested, 0.64% active; AID 602440, 2012; inhibition, % at 20 µM; recombinant SENP8; Sentrin-specific protease 8 (Homo sapiens), Q96LD8; in the data active means inhibition mostly above about 40%, no sharp cut-off; inactive means mostly below about 27%
SENP8 block-2: SENP8 protease inhibitors, primary screen, biochemical, luminescence; 330,000 tested, 1.2% active; AID 2540, 2010; Sentrin-specific protease 8 (Homo sapiens), Q96LD8; purified SENP8, Z-RLRGG-aminoluciferin cleavage; inhibition, % at 10 µM; in the data active means inhibition above about 50%
SENP8 conf-1: SENP8 protease inhibitors, retest, confirmation, biochemical, luminescence, single concentration | shares compounds with SENP7 inh | Recombinant SENP8, Z-RLRGG-aminoluciferin luminescence, 60 min | inhibition, % at 12.5 µM | 6,200 tested, 40% active | AID 488912, 2010;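 active means mean inhibition across replicates above about 50%, limit read from the data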
SENP6 confirm: SENP6 protease inhibitors, confirmation, biochemical, luminescence, single concentration. recombinant SENP6, Z-RLRGG-aminoluciferin luminescence. shares compounds with SENP7 inh. inhibition, % at 12.5 µM. 6,200 tested, 58% active
SENP7 confirm: SENP7 protease inhibitors, retest, confirmation, biochemical, luminescence, single concentration; shares compounds with SENP7 inh; recombinant SENP7, Z-RLRGG-aminoluciferin luminescence, 40 min; inhibition, % at 12.5 µM; 6,200 tested, 69% active
Casp3 SENP sel: caspase-3 protease inhibitors, confirmation, selectivity assay for SENP inhibitor project, biochemical, single concentration | shares compounds with SENP7 inh | purified caspase-3, Z-DEVD-aminoluciferin luminescence, 60 min | inhibition, % at 12.5 µM | 6,200 tested, 60% active | AID 488918, 2010;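 active means mean inhibition above about 50%, limit read from the data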;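 further: plate controls were enzyme with DMSO for no effect and wells without caspase-3 for full effect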
Target sequence (P42574 28-227 limits assumed): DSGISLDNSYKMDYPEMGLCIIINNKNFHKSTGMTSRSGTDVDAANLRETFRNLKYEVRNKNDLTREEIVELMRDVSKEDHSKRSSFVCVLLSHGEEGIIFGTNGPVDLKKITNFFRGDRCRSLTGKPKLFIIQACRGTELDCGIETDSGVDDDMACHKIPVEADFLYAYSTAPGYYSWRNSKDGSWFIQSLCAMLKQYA
Luc interf: interferes with luciferase luminescence in SENP counter-screen. AID 488919. shares compounds with SENP7 inh. 6,200 tested, 39% active. Pre-incubated SENP8/Z-RLRGG-aminoluciferin, luciferase luminescence interference. inhibition, % at 12.5 µM;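 active means mean inhibition above about 50% when retested at one dose, limit read from the data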;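 further: plate controls were DMSO wells with completed reaction for no effect and substrate without enzyme for full effect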
SENP8 conf-2: human SENP8 protease inhibitors, confirmation, biochemical, Nedd8 protein substrate, single concentration | inhibition, % at 25 µM | 1,400 tested, 15% active | shares compounds with SENP8 block-1 | purified SENP8, Nedd8-AMC/pro-Nedd8 cleavage fluorescence, 30 min; in the data active means inhibition mostly above about 39%, no sharp cut-off; inactive means mostly below about 34%
The depositor's hits bear a star; nt = no result shown; ! = repeats disagree. The list is not random: actives were taken first. Their share in the collection is about 2.8%.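 How the source made its calls, unless noted: active means mean inhibition above about 50% in the one-dose retest (limit read from the data); inactive means the rest.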

SMILES	SENP6 inh	SENP7 inh	HSP90 refold inh	SENP8 block-1	SENP8 block-2	SENP8 conf-2	others
CCOc1ccccc1CN1CCCC(C(=O)c2cc(F)ccc2F)C1 (stereo not drawn)	2.4	-0.4	7.7	13.5	7.1	nt
C/C(=N\Nc1ccccc1)c1c(O)n(C)c(=O)n(C)c1=O	-0.5	11.0	-1.2	8.1	-3.8	nt
COc1ccc(P2(=O)Nc3ccccc3N2)cc1	23.9	5.2	11.8	-23.1	9.4	nt
O=C(CCc1ccccc1)N1C[C@H]2C[C@@H](C1)c1cccc(=O)n1C2	-16.2	-13.1	-2.5	61.2*	-17.3	28.6
Cc1cccc(N/N=C/c2c(O)[nH]c(=S)[nH]c2=O)c1	35.2	1.1	nt	19.8	83.7*	nt	SENP8 conf-1=93.9*;SENP6 confirm=94.5*;SENP7 confirm=100.9*;Casp3 SENP sel=96.4*;Luc interf=58.4*
CN1C(=O)C(Cc2ccccc2)C(=O)N(C)C1=O	nt	nt	nt	9.4	nt	nt
Nc1nnc(CCN2CCCCC2)s1	7.4	-2.9	-2.6	4.5	4.0	nt
c1cncc(C2CCCCN2)c1 (stereo not drawn)	6.9	0.4	4.9	55.2*	-2.7	9.8
Cc1cccc(N=Nc2ccc(N(C)C)cc2)c1	90.2*	87.1*	-1.9	16.2	84.3*	nt	SENP8 conf-1=-24.4;SENP6 confirm=82.7*;SENP7 confirm=18.6;Casp3 SENP sel=20.4;Luc interf=19.5
CCNCCNc1ccc([N+](=O)[O-])c2cccnc12	7.9	9.1	1.4	63.1*	5.3	18.9
CN1C(=O)C(Cc2ccsc2)C(=O)N(C)C1=O	-0.2	0.7	-0.2	47.0*	4.5	35.4
CN(C)c1ccccc1	nt	nt	nt	2.2	nt	nt
CCOC(=O)c1ccc(NC(=O)c2c(O)[nH]c(=O)[nH]c2=O)cc1	82.9*	71.9*	2.1	18.0	66.2*	nt	SENP8 conf-1=30.4;SENP6 confirm=19.4;SENP7 confirm=36.4;Casp3 SENP sel=21.4;Luc interf=21.8
O=C1NCN(c2ccccc2)C12CCN(C(CCc1ccccc1)c1nnnn1-c1ccc3c(c1)OCCO3)CC2 (stereo not drawn)	nt	nt	nt	23.9	nt	nt
CC(C)CNc1c2c(nc3ccccc13)CCC2	1.2	8.2	-0.5	-1.7	0.5	nt
CCOc1ccc(NC(=O)c2c(O)[nH]c(=O)[nH]c2=O)cc1	74.4*	80.0*	nt	14.3	59.0*	nt	SENP8 conf-1=71.3*;SENP6 confirm=58.8*;SENP7 confirm=94.9*;Casp3 SENP sel=83.9*;Luc interf=39.3
COc1ccc(OC)c(N2C(=O)NC(=O)/C(=C/c3ccc([N+](=O)[O-])s3)C2=O)c1	55.0*	10.5	1.0	62.9*	16.0	nt	SENP8 conf-1=-8.8;SENP6 confirm=21.9;SENP7 confirm=6.8;Casp3 SENP sel=-4.6;Luc interf=-6.2
CN1CC[C@@]2(C)c3cc(O)ccc3N(C)[C@@H]12	nt	nt	nt	44.2*!	nt	61.8*
COc1cc([N+](=O)[O-])c2ncccc2c1[N+](=O)[O-]	nt	nt	nt	30.0	nt	nt
O=C(O)c1ccc([N+](=O)[O-])c([N+](=O)[O-])c1	nt	nt	nt	40.1*	nt	31.7
COc1ccc(OC)c(N2C(=O)/C(=C/c3ccco3)C(=O)NC2=S)c1	-43.1	-0.4	0.2	nt	22.5	nt
CCC(C)(C)n1nnnc1C(c1cccs1)N1CC=C(c2ccc(F)cc2)CC1 (stereo not drawn)	8.6	5.7	-2.6	-1.0	-1.4	nt
CCOC(=O)C1(c2ccccc2)CCN(CC(=O)Nc2ccc(C)cc2)CC1	-12.6	-9.2	2.3	6.9	-12.7	nt
COc1cc2c(cc1OC)-c1c(OC)c(OC)cc3c1[C@H](C2)N(C)CC3	83.0*	51.6*	2.5	27.5	42.4	nt	SENP8 conf-1=22.4;SENP6 confirm=66.0*;SENP7 confirm=35.0;Casp3 SENP sel=46.7;Luc interf=-4.9
NNc1n[nH]c(=S)n1N	-6.6	4.8	2.2	42.0*	-2.3	22.3
SMILES	SENP6 inh	SENP7 inh	HSP90 refold inh	SENP8 block-1	SENP8 block-2	SENP8 conf-2	others
CCOC(=O)c1c(/N=C/c2c(O)n(-c3ccc(F)cc3)c(=S)[nH]c2=O)sc2c1CCCC2	5.0	7.5	0.6	5.1	2.2	nt
CCC(C)N1C(=O)/C(=C\c2ccc(N3CCCCCC3)cc2)C(=O)NC1=S (stereo not drawn)	6.3	6.1	-0.2	-25.9	5.1	nt
CC(C)OC(=O)Cc1ccccc1	-10.7	3.0	nt	15.4	2.4	nt
O=[N+]([O-])c1ccc(N2CCCC2)c2ncccc12	33.8	-3.0	5.9	81.3*	10.3	26.6
CCOC(=O)c1ccccc1NC(=O)c1c(O)[nH]c(=O)[nH]c1=O	-8.2	1.2	nt	-148.5	6.4	nt
Cc1nonc1OCCNCCNc1ccc([N+](=O)[O-])c2cccnc12	1.4	-0.3	2.9	43.3*	3.4	19.6
CC1CN(c2ccc([N+](=O)[O-])c3cccnc23)CC(C)N1 (stereo not drawn)	3.7	-0.6	-2.0	39.3	-3.0	nt
O=C1NC(=O)C(Nc2ccc(Cl)c(Cl)c2)C(=O)N1	nt	nt	nt	65.2*	nt	75.8*
Clc1ccccc1Nc1ncnc(-n2cccc2)n1	81.5*	71.6*	-0.1	23.8	64.0*	nt	SENP8 conf-1=67.1*;SENP6 confirm=68.0*;SENP7 confirm=91.1*;Casp3 SENP sel=59.6*;Luc interf=48.0
OCCOc1ccccc1	-5.3	-4.3	nt	46.2*	3.1	9.5
COc1ccc(CCNCc2ccncc2)cc1	-20.0	-9.5	2.7	5.3	-13.5	nt
COc1ccc2c(c1)NP(=S)(c1ccccc1)N2C (stereo not drawn)	nt	nt	nt	54.3*	nt	28.3
CCOC(=O)c1ccc(NC(=O)N2CC3CC(C2)c2cccc(=O)n2C3)cc1 (stereo not drawn)	4.1	-6.7	4.1	7.7	1.8	nt
C[C@@H]1CN([C@H](C)CO)C(=O)CCCn2cc(nn2)CO[C@H]1CN(C)C(=O)Oc1cccc2ccccc12	nt	nt	nt	19.5	nt	nt
COc1ccc(NC(=O)c2cn(CCC#N)nc2-c2cccc(Br)c2)cc1	17.3	-3.7	-6.2	5.2	11.0	nt
COc1ccccc1CCNC(=O)CCC(=O)N1CC2C[C@@H](C1)Cn1c2cccc1=O	-6.5	-4.3	-6.2	46.1*	2.4	1.4
CC12CN3CC(C)(CN(C1)C31CCOCC1)C2=O	5.0	-7.5	-3.3	40.7*	-1.6	4.8

Screening data: PubChem BioAssay, several laboratories
